# PubChem BioAssay AID1851 (National Center for Advancing Translational Sciences (NCATS), 2009)
# The whole screen tested about 16,000 compounds, of which about 5,100 (32%) were called active. Another 25% or so got no clear call; they are omitted. The list shows a part of the results. Unmarked numbers belong to inactive results. The call rests on the fitted dose curve; in most records, active means well fitted curve in the direction sought with a large enough effect; inconclusive means small, poorly fitted or top-dose-only effect, or effect the other way; inactive means no such curve, though single readings can be large or run the other way.
# Molecular target: Cytochrome P450 3A4 (Homo sapiens) (UniProt P08684)
# Assay: Cytochrome panel assay with activity outcomes
# Conditions: recombinant CYP, pro-luciferin dealkylation, luminescence, p450-cyp3a4; series mostly up to 57.1 µM; activity, negative = inhibition: at the top concentration
# On the % scale 0 is the no-effect control and ±100 the full control effect.
# Sequence of Cytochrome P450 3A4 (Homo sapiens) (P08684 whole entry, looked up): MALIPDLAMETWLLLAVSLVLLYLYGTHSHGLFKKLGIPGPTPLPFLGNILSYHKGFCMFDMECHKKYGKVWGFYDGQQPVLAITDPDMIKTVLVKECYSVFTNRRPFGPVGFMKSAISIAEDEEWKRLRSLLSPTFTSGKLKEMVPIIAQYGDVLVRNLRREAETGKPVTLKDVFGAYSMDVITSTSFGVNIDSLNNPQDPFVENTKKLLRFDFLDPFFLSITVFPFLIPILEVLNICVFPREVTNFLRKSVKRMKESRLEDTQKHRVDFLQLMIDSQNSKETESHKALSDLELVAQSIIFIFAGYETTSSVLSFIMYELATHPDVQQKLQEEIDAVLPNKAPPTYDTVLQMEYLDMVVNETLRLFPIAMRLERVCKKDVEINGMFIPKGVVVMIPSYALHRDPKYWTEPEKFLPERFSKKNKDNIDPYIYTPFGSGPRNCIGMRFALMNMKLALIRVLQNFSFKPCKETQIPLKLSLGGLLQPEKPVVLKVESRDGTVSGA
SMILES,AC50,"activity, negative = inhibition"
O=C(O)COc1ccc(OCCNC[C@@H](O)COc2ccccc2)cc1,,-17.3%
CO[C@H]1COC(=O)C/C=C\[C@@H](C)[C@H](OC)COC(=O)[C@H]2CCCN2C(=O)C/C=C\[C@@H]1C,,-29.5% [at 11.4 µM]
CCCn1c(=O)c2[nH]c(C3CCCC3)nc2n(CCC)c1=O,,-26.8%
COc1ccccc1CNc1ccnc(-c2ccc(N(C)C)cc2)n1,7.94 µM (active),
COc1ccc(OC)c2[nH]c(=O)c(CCNS(=O)(=O)c3ccc(C)cc3)cc12,7.94 µM (active),
Cn1c(=O)n2n(c1=O)[C@H]1[C@H](O)[C@H]3O[C@@H]3/C(=N/OCc3ccccc3)[C@@H]1CC2,,-26.2% [at 11.4 µM]
CCC/C=C(\CCC)C(NC(=O)c1cccs1)c1ccc(C(F)(F)F)cc1 (centres undefined),2.51 µM (active),
Cc1cccc(CNc2cc(-c3ccoc3)ncn2)c1,7.94 µM (active),
C=CC(=O)NC(NC(=O)C=C)c1ccc(Br)cc1,,-14%
Cc1cc(C)c2c(=O)[nH]c(SCC(=O)N(C)C)nc2n1,,-16.7%
Cc1ccccc1OCCNC(=O)c1ccccc1Sc1ccccc1C#N,14.1 µM (active),
CCNc1ncc2nc(-c3ccccc3)c(=O)n(Cc3cccc(OC)c3)c2n1,10 µM (active),
CCOc1ccc(-c2nn(-c3ccccc3)cc2/C=C2\SC(N)=NC2=O)cc1C,,0.0129%
CNc1cnn(-c2ccccc2)c(=O)c1Cl,,6.78%
C/C(=N\O)c1cccc[n+]1Cc1ccccc1,,-11.2% [at 11.4 µM]
C/C(=N/Nc1ccc2ccccc2n1)c1ccccc1O,3.16 µM (active),
Cc1ccc(-n2nc3c(c2NC(=O)c2cccs2)CSC3)cc1,12.6 µM (active),
O=C(O)C[C@@H](C(=O)O)C1c2ccccc2-c2ccccc21,,-5.49% [at 11.4 µM]
C[C@]1(O)CC[C@H]2[C@H]3CC=C4N5CCN=C5CC[C@@]4(C)[C@H]3CC[C@@]21C,,-12.7% [at 11.4 µM]
Cc1cnc(CNc2ncncc2-c2cccc(C#N)c2)cn1,2 µM (active),
COc1ccc2nc(NC(=O)C3CCN(S(=O)(=O)c4cccc5nsnc45)CC3)sc2c1,14.1 µM (active),
Cc1cc(C)n(-c2nc(NC(C)(C)C)nc(NC(C)(C)C)n2)n1,,-7.85%
NC(=O)C1=CN([C@@H]2O[C@@H](COP(=O)(O)OP(=O)(O)OC[C@@H]3O[C@H](n4cnc5c(N)ncnc54)[C@@H](OP(=O)(O)O)[C@@H]3O)[C@H](O)[C@@H]2O)C=CC1,,0.506%
CCCc1cc2c(n1CCc1ccc(Cl)cc1)C(C)C1CN(C(=O)c3ccccc3)C(C)(C(=O)OC)C21 (centres undefined),5.01 µM (active),

SMILES,AC50,"activity, negative = inhibition"
COc1cc(C2SCCCCCCCCCCSC(c3ccc(O)c(OC)c3)SCCCCCCCCCCS2)ccc1O (centres undefined),,12.5% [at 11.4 µM]
CC(C)OCCCN1CN(S(=O)(=O)c2cccc(Cl)c2)c2nc3ccccc3nc21,7.94 µM (active),
O=S(=O)(O)[C@@H](c1ccccc1)[C@@H](O)c1ccccc1,,-6.22% [at 11.4 µM]
C[C@@H](C(=O)Nc1ccc2ccccc2c1)[C@H]1C[C@]1(C)[C@H](NC(=O)Oc1ccc(F)cc1)c1ccccc1,0.794 µM (active),
CCOC(=O)c1sc2c(c1C)c(=O)c(C(=O)OCC)cn2CC,,-3.84%
N[C@@H](Cn1cc(F)c(=O)[nH]c1=O)C(=O)O,,-26.2%
O=C1C[C@H](c2ccccc2)[C@@H](c2ccc(Br)cc2)O1,,1.97% [at 11.4 µM]
COC(=O)c1cc(C#N)c(NCc2ccc(Cl)cc2Cl)nc1C,,-2.03%
CC[C@@H](C)[C@H]1O[C@]2(CC[C@@H]1C)C[C@@H]1C[C@H](C/C=C(/C)[C@H](O[C@@H]3C[C@H](OC)[C@H](O[C@@H]4C[C@H](OC)[C@@H](O)[C@H](C)O4)[C@H](C)O3)[C@@H](C)/C=C\C=C3CO[C@@H]4[C@H](O)C(C)=C[C@@H](C(=O)O1)[C@]34O)O2 (tested in a mixture with another compound),,-40.2%
CO/N=C(\C(=O)N[C@@H]1C(=O)N2C(C(=O)O)=C(COC(N)=O)CS[C@@H]12)c1ccco1,,18.5% [at 25.6 µM]
CN(C)Cc1ccccc1-c1cc(NC2CC2)ncn1,25.1 µM (active),
Cn1c(SCc2nnc(-c3ccc(F)cc3)o2)nnc1C1COc2ccccc2O1 (centres undefined),14.1 µM (active),
CCOC(=O)N/N=C1/C[C@@H](O)[C@@H](O)[C@@H]2[C@@H]3C(=O)N(C(C)(C)C)C(=O)[C@H]3CC[C@H]12,,-10.6% [at 11.4 µM]
COn1c(SC(C)C)nc2ccccc2c1=O,,5.93% [at 11.4 µM]
CN1CCN(c2ncncc2-c2ccc(C(=O)N(C)C)cc2)CC1,15.8 µM (active),
O=C(Nc1ccc2ccccc2c1)c1onc2c1CCCC2,,-20.2%
Cc1ccc(C)n1CCN1CCN(CC(=O)Nc2cc(C(F)(F)F)ccc2Cl)CC1,25.1 µM (active),
O=C(COc1ccccc1-c1ccccc1)N/N=C/c1cccc2ccccc12,,1.08% [at 2.29 µM]
C#CCSc1nnc(-c2sc(-c3ccccc3)nc2C)n1C,1 µM (active),
O=C(CCN1C(=O)c2ccccc2C1=O)Oc1ccc2ccccc2c1,,-16.5%
O=C(/C=C/c1ccccc1)N/C(=C/c1ccccc1)C(=O)Nc1ccccc1O,14.1 µM (active),
CCc1cc2c(=O)[nH]cnc2s1,,-7.75%
CCC(=O)Nc1cccc(NC(=O)c2cccc([N+](=O)[O-])c2)c1,22.4 µM (active),
COc1cccc(Nc2ncc3nc(C)c(=O)n(Cc4cccs4)c3n2)c1,3.98 µM (active),

SMILES,AC50,"activity, negative = inhibition"
COc1ccc(-c2ccc3c(n2)CCCN3C[C@H](O)CN2CCCc3nc(-c4ccc(Br)cc4)ccc32)cc1,,-28.9% [at 11.4 µM]
C/C(=N\N=C1\NC(=O)CC(C(=O)O)S1)c1cccs1 (centres undefined),,1.69%
O=C(CCS(=O)(=O)c1cccs1)N1CCN(c2ccc(F)cc2)CC1,12.6 µM (active),
CCN(CC)c1ccc(SS(=O)(=O)O)cc1,,22.8%
CCOC(=O)Nc1ccc(S(=O)(=O)NCc2ccccc2)cc1,,-5.85%
COC(=O)CNC(=O)CN1C(=O)N(c2ccc(Cl)cc2)C(N(O)C(=O)Nc2ccc(Cl)cc2)C1(C)C (centres undefined),4.47 µM (active),
CCOC(=O)c1c(C)n(C)c2ccc(OC(=O)c3ccco3)cc12,15.8 µM (active),
NCCSc1nc2ccccc2s1,3.16 µM (active),
c1ccc(-n2ncc3c(NCCCN4CCOCC4)ncnc32)cc1,,-19.7%
O=S(=O)(c1ccccc1)N1CCC[C@@]2(CCN(Cc3nccs3)C2)C1,3.16 µM (active),
CCCCS(=O)(=O)NC1=NCN(Cc2ccco2)CN1,,-13.9%
CC(C)CN(CC(C)C)S(=O)(=O)N1CCC(C(=O)NCc2ccc(F)cc2)CC1,15.8 µM (active),
O=C(NCc1ccco1)C(c1ccccc1)N(C(=O)Cc1cccs1)c1ccccc1F (centres undefined),0.794 µM (active),
CNC(=O)Oc1ccc2c(c1)[C@@]1(C)CCN(C)[C@@H]1N2C,inactive,
NC(N)=Nc1ccc(Cl)cc1,,-4.16%
CCOC(=O)CSc1nc(-c2ccccc2)nc2ccccc12,,-24.3%
N#C/C(=C\c1ccc(O)c(O)c1)C(=O)NCCCc1ccccc1,2.51 µM (active),
O=C(Nc1cccc2ccccc12)/C(=C/c1ccc([N+](=O)[O-])cc1)NC(=O)c1ccccc1,1.12 µM (active),
CN(CCCNC(=O)c1ccc(/C=N/O)nc1)CCCN(C)Cc1ccccc1,,2.5%
COc1cc(NC(=S)NC(=O)c2c(OC)cccc2OC)ccc1NC(=O)c1cccs1,3.16 µM (active),
CCn1c2ccccc2c2cc(/C=N/n3cn[nH]c3=S)ccc21,7.08 µM (active),
Cc1cccn2c(=O)c(C=NCc3ccco3)c(Nc3ccc(SC(F)F)cc3)nc12,,-42.2%
Cc1ccccc1NS(=O)(=O)c1ccc2[nH]cc(C(=O)NCCCN3CCOCC3)c(=O)c2c1,2 µM (active),
CC1=CC(=O)C=CC1(C)C(Cl)(Cl)Cl (centres undefined),,2.38% [at 2.29 µM]

SMILES,AC50,"activity, negative = inhibition"
COc1ccccc1/C=C/C(=O)c1c2c(c(C)[nH]c1=O)CCCC2,3.98 µM (active),
CCN(CC)C(=O)C(=O)N/N=C/c1cccc(Br)c1,,-20.6%
CS(=O)(=O)Nc1cccc(-c2ccc3ncnc(Nc4ccccc4)c3c2)c1,10 µM (active),
COc1ccc(C(C(=O)NC2CCCCC2)N2CCC3(CC2)OCCO3)cc1 (centres undefined),4.47 µM (active),
Cc1ccccc1CS(=O)(=O)CCC(=O)NCCCN1CCN(c2ccccc2F)CC1,11.2 µM (active),
O=C1CCC(c2ccccc2)(c2ccccc2)CC1,,10.5% [at 11.4 µM]
CO[C@H]1COC(=O)C/C=C\[C@H](C)[C@@H](NS(=O)(=O)c2ccc(C)cc2)COC(=O)C/C=C\[C@@H]1C,3.16 µM (active),
Cc1c(Cl)c([N+](=O)[O-])nn1Cc1ccc(C(=O)N/N=C\c2cccc(Br)c2)o1,3.98 µM (active),
O=C(O)/C=C\C(=O)Nc1ccc2c(c1)C(=O)c1cc(F)ccc1-2,3.16 µM (active),
CCOc1ccc(NC(=O)N2CCC(C(N)=O)(N3CCCCC3)CC2)cc1,,-3.16%
COc1ccc(O[C@H]2C=C[C@@H](c3ccccc3)O[C@H]2COC(=O)N2CCCCC2)cc1,,-82.7% [at 11.4 µM]
CC(C)CNC(=O)c1nc(-c2ccccc2)n(-c2ccccc2)n1,,-3.69%
CC1=C(C(N)=O)C(c2ccccc2)n2nc(-c3ccncc3)nc2N1 (centres undefined),11.2 µM (active),
O=C(NCc1ccccc1Cl)C1CCN(S(=O)(=O)N2CCC3(CC2)OCCO3)CC1,14.1 µM (active),
CCOc1[nH]n(-c2ccc(Cl)cc2)c(=O)c1C=Nc1ccc(O)cc1,,-15.4%
COc1cccc(-c2cncnc2NC2CCNCC2)c1,,-17.5%
CC1CN(C(=O)CN2C(=O)NC3(CCCCCC3)C2=O)CC(C)O1 (centres undefined),,25.3%
Cc1cc(C)c(C#N)c(SCS(=O)c2ccc(C(C)(C)C)cc2)n1 (centres undefined),7.94 µM (active),
O=c1c2ccc([N+](=O)[O-])c3cccc(c32)c2nc3ccccc3n12,0.891 µM (active),
Cc1ccc(NC(=O)NNS(=O)(=O)c2ccc(Br)cc2)cc1,,29.9%
CC1(C)Cc2ccccc2C(N/N=C/c2cccc(F)c2)=N1,,14.5% [at 2.29 µM]
C/C(=N\OC(=O)c1cccc(C)c1)c1sc(-c2ccccc2)nc1C,,-24.5%
